GRK2 inh = inhibitors of human GRK2 displacing RNA aptamer | AID 488847 | inhibition of aptamer binding, % at 10 µM | P25098 | 330,000 tested, 0.59% active | bead flow cytometry, FAM-aptamer displacement from GRK2;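 active = inhibition of aptamer binding above 40%, roughly 3 SD of noise, on plates passing a quality check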;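 also: median bead fluorescence of bound FAM aptamer so fluorescent compounds give negative values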
MEKK3 PB1 HTS = raises or lowers MEK5 binding to the human MEKK3 PB1 domain. Q99759. 290,000 tested, 1.4% active. binding response (% of control), % at 10 µM. bead-based flow cytometry, Alexa488-MEK5 binding to MEKK3; actives lie on both sides; 0 = blocked by unlabeled MEK5, 100 = vehicle;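 active = binding response more than 3 SD above or below the average of its plate-row segment, actives on both sides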;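 also: Alexa488 bead fluorescence after subtracting the streptavidin-only scavenger bead signal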
MEKK2 mut-MEK5 = signal of MEK5 binding to mutant human MEKK2 PB1 domain. bead flow cytometry, Alexa488-MEK5 binding to MEKK2 mutant. percent response, % at 10 µM. 290,000 tested, 0.35% active. AID 1530; in the data active = percent response above about 24%, passing the limit was not always enough
MEKK2 WT-MEK5 = raises or lowers MEK5 binding to wildtype human MEKK2 PB1 domain; binding response (% of control), % at 10 µM; bead flow cytometry, Alexa488-MEK5 binding to MEKK2 WT; actives lie on both sides; 290,000 tested, 1.1% active; Q9Y2U5; in the data active = binding response below about 67% or above about 130%
MEKK2wt confirm = raises or lowers MEK5 binding to wildtype human MEKK2, retest | shares compounds with MEKK3 PB1 HTS | bead flow cytometry, Alexa488-MEK5 binding to MEKK2 WT; actives lie on both sides | binding response (% of control), % at 10 µM | 5,900 tested, 2.4% active | AID 1892; in the data active = binding response below about 16% or above about 210%; inactive = in between
MEKK2mut confirm = signal of MEK5 binding to mutant human MEKK2, retest; AID 1893; percent response, % at 10 µM; 5,900 tested, 2% active; bead flow cytometry, Alexa488-MEK5 binding to MEKK2 mutant; shares compounds with MEKK3 PB1 HTS; in the data active = percent response mostly above about 71%, no sharp cut-off; inactive = mostly below about 38%;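 also: higher means compound restores mutant binding toward wildtype level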
MEKK3 confirm = MEKK3-MEK5 PB1 inhibition, single concentration confirmation; shares compounds with MEKK3 PB1 HTS; bead flow cytometry, Alexa488-MEK5 binding to MEKK3; hits give low values; binding response (% of control), % at 10 µM; 5,900 tested, 1.8% active;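 active = binding response below 72% of control, or above a set upper limit, though filed actives all read lower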;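 also: lower values mean stronger disruption of MEK5 binding to MEKK3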
Numbers stand for hits; . = inactive; / = no result given; [ ] = remark or other dose. A selection: hits, their analogues and other compounds. The true share with any hit is near 2.5%.

SMILES	GRK2 inh	MEKK3 PB1 HTS	MEKK2 mut-MEK5	MEKK2 WT-MEK5	MEKK2wt confirm	MEKK2mut confirm	MEKK3 confirm
Cc1c2cnn(CC(=O)NCCCN3CCCCC3)c(=O)c2c(C)n1Cc1ccccc1	.	.	.	137.0	.	.	.
Cc1cc(C(=O)OC(C(=O)Nc2cccc(C(F)(F)F)c2)c2ccccc2)c(C)o1 (stereo not given)	.	145	.	.	.	.	.
COc1ccc(Nc2nc3ccccc3nc2C)cc1	.	2.0[inhibitor]	.	3.0[inhibitor]	.	.	.
CC(=O)Nc1ccc(N2C(=O)CSC2c2ccc(F)cc2)cc1 (stereo not given)	.	81.0[inhibitor]	.	.	.	.	.
C=C(C(=O)Oc1ccccc1C(C)(C)C)c1ccccc1	.	/	/	/	/	/	/
COCc1ccc(CN2CCC(C(=O)Nc3cccc(-c4cccc(Cl)c4)c3)CC2)o1	/	.	25	177	.	.	.
CC1CCCC(NC(=O)CSc2nnc(-c3cccnc3)n2N)C1C (stereo not given)	.	/	/	/	/	/	/
O=C(NC12CC3CC(CC(C3)C1)C2)OCCNC1CCCCC1	.	.	.	.	/	/	/
COC(=O)c1ccc(C2C(C(=O)c3ccco3)=C(O)C(=O)N2CC2CCCO2)cc1 (stereo not given)	.	.	.	.	/	/	/
COC(=O)c1ccc2c(=O)n(CCCCCC(=O)N3CCN(c4ccccc4)CC3)c(=O)[nH]c2c1	.	122	.	.	.	.	.
COc1ccc(OCC(=O)N/N=C/c2ccsc2)cc1	.	140	.	.	.	.	.
CC(C)(C)CC(=O)Nc1ccc(S(=O)(=O)NC2=NCCCCC2)cc1	.	/	/	/	/	/	/
O=C(Nc1ccccc1)c1ccc(S(=O)(=O)N2CCOCC2)cc1	.	136	.	135	.	.	.
O=C1N=c2ccccc2=C1c1sc(=S)n(NC(=O)c2cccc(O)c2)c1O	/	.	.	.	/	/	/
CCCN1CCC(=O)N([C@H](CSc2ccc(OC)cc2)c2ccccc2)CC1	.	129.0	.	165.0	.	.	.
Cc1c(C(=O)NNS(=O)(=O)c2ccccc2)sc(=S)n1C	.	139	.	.	.	.	.
O=S(=O)(NC1CCCC1)c1ccc(S(=O)(=O)N(Cc2cccs2)CC2CCCO2)cc1 (stereo not given)	.	1.0[inhibitor]	.	-2.0[inhibitor]	.	.	.
O=C(CN1N=C(c2ccc(Cl)cc2)CCC1=O)NCc1cccnc1	.	142	.	.	.	.	.
CCOC(=O)Cn1nc(C)cc1NC(=O)c1cccnc1	.	.	.	.	/	/	/
COc1ccc(NC(=O)CC2C(=O)N(c3ccccc3)C(=O)N2CCc2cccs2)cc1 (stereo not given)	.	149	.	.	.	.	.
COc1ccc(-c2nn(-c3ccccc3)cc2/C=N/O)cc1OC	.	.	.	.	/	/	/
CCOC(=O)C(=Cc1ccc(F)cc1)C(=O)OCC	.	.	33.0	.	.	.	.
N#Cc1ccc(C(=O)OCC(=O)N2CCN(C(=O)c3ccco3)CC2)cc1	.	/	/	/	/	/	/
COCCN(C(=O)CN1CCc2ccccc21)c1c(N)n(Cc2ccccc2)c(=O)[nH]c1=O	.	/	/	/	/	/	/
Cc1ccc2c(c1)c(C)c(C)n2CC(O)Cn1nc(C)cc1C (stereo not given)	.	.	.	39[inhibitor]	.	.	.
SMILES	GRK2 inh	MEKK3 PB1 HTS	MEKK2 mut-MEK5	MEKK2 WT-MEK5	MEKK2wt confirm	MEKK2mut confirm	MEKK3 confirm
CCOC(=O)c1c(C)nc(C)c(C(=O)OCC)c1-c1ccc(O)c(OC)c1	.	.	.	.	/	/	/
CN(C)c1ncc(C2=C(Cl)C(=O)C(N3CCCC3)=C(Cl)C2=O)s1	.	.	.	.	/	/	/
CN(CC(=O)Nc1ccc(F)c(F)c1F)C(=O)C1COc2ccccc2O1 (stereo not given)	.	/	/	/	/	/	/
Cc1cccc(N(Cc2cc3ccc(C)cc3[nH]c2=O)C(=O)c2ccco2)c1	.	133	.	.	.	.	.
O=C(N/N=C/c1ccc(Br)cc1)c1cc[n+](Cc2ccccc2)cc1	.	.	.	.	/	/	/
Cn1c(N)c(C(=O)COC(=O)[C@@H]2CCCN2S(=O)(=O)c2ccc(Cl)cc2)c(=O)n(C)c1=O	.	.	.	.	/	/	/

Screens (PubChem BioAssay)
